{"source": "PubChem BioAssay AID1347416", "about": "(National Center for Advancing Translational Sciences (NCATS), 2020)", "note": "Out of some 4,100 compounds screened, about 1,600 (39%) were called active. Inconclusive results (about 25%) are left out. Calls come from the whole dose curve; as a rule, active = well fitted inhibition curve with a large enough effect; inconclusive = small, poorly fitted or top-dose-only effect; inactive = no such curve, though single readings can be large or run the other way. Some of the results follow. % is set by controls: 0 for no effect and ±100 for the full control effect; potency is the fitted concentration of half-maximal effect.", "data": [{"experiment": "qHTS Validation assay for Inhibitors of Plasmodium falciparum Dd2 growth in vitro; note: nearly all actives have a fitted effect of over 70% in size", "settings": "P. falciparum Dd2 in RBCs, SYBR Green growth, 72 h; series mostly up to 28.7 µM; activity change, negative = inhibition: at the top concentration", "description": "Malaria, a parasitic disease spread to humans through the bite of a Plasmodium infected Anopheles mosquito, continues to be a global health burden affecting millions of people, with an estimated 228 million cases and 405,000 deaths in 2018. Concerns about safety and limitations of current antimalarial treatments strongly emphasize the need to develop new therapeutic options. The scarce number of chemotypes and validated drug targets with efficacy against the liver stage, have hindered development of new antimalarials. To address this, a chemoprophylactic drug discovery effort was conducted through a combined phenotypic high-throughput asexual blood stage and liver stage screen, providing a robust foundation to identify liver-stage active lead chemotypes. Compounds were initially screened against Plasmodium falciparum Dd2 strain parasites using a in vitro SYBRGreen-1 based 72 hr proliferation assay to identify novel chemotypes to advance to liver stage assays. NIH/NCATS Early Translation Branch Assay Submitter (PI): Anton Simeonov Ph.D.\n[…] Assay Protocol: PROTOCOL TABLE (as described by Inglese et al., 2007) SEQUENCE No. (e.g., 1, 2, 3, etc.); PARAMETER (e.g., Cells, Incubation, Reagent, etc.); VALUE; DESCRIPTION SEQUENCE, Parameter, Description 1; Reagent; 3 uL complete malaria growth medium, 1536 TC treated Black clear bottom plate 2; Controls; 23 nL positive control artesunate (300 nM final) to column 1; Neutral control DMSO to columns 2-4 3; Compound; 23 nL of compounds in dose response concentration (29 uM to 0.5 nM final) 4; Reagent; 5 uL malaria infected red blood cells (2.5% hematocrit final, 0.3% parasitemia 5; Time; 72 hours at 37C (5% O2, 5% CO2, 90% N2; 95% Rh) 6; Reagent; 2 uL lysis buffer/SYBRGreen-1, 25 sec shake immediately following dispense 7; Time; ~16 hours at 37C (5% O2, 5% CO2, 90% N2; 95% Rh) 8; Detector; EnVision (PerkinElmer) bottom read at 485/14nm excitation and 535/25 nm emission NOTES (numbers refer to sequence above): 1; Complete Malaria Growth Media: 1X RPMI-1640 w/L-glutamine, 5.5g/L Albumax II, 367 uM Hypoxanthine, 25 mM HEPES, 0.25% Sodium Bicarbonate, 35 uM Gentamicin sulfate 2; Controls were added using the Kalypsis Pintool (Wako USA) equipped with 1536 pinhead 3; Compounds were added in a 7-point, titration with a high final concentration of 29 uM by Pintool from seven inter-plate titrations of library plates and two DMSO control plates at the beginning and end (see Yasgar et al., 2008). 4; Red blood cells infected with Plasmodium falciparum Dd2 parasites were used. 6; Lysis buffer: 20 mM Tris-HCl, 10 mM EDTA, 0.16% Saponin, 1.6% Triton-X, 10X SYBR Green. REFERENCE: Inglese J, Shamu CE, Guy RK. 2007. Reporting data from high-throughput screening of small-molecule libraries. Nat Chem Biol. doi:10.1038/nchembio0807-438 Yasgar A, Shinn P, Jadhav A, Auld D, Michael S, Zheng W, Austin CP, Inglese J, Simeonov A. 2008. Compound Management for Quantitative High-Throughput Screening. J Lab Autom 13:79-89. doi:10.1016/j.jala.2007.12.004", "values": [{"smiles": "COc1cccc(CC(=O)N2[C@H]3CC[C@@H]2c2cnc(-c4ccc(F)cc4)nc2C3)c1", "activity change, negative = inhibition": "-7.05% (inactive)"}, {"smiles": "CC(C)CCNC(=O)c1cc(C(=O)c2cc(F)ccc2O)cn(CCC(C)C)c1=O", "Potency": "2.11 µM (active)"}, {"smiles": "O[C@H]1[C@H](NCC2CCCC2)[C@@H](c2ccccc2)C[C@H]1O", "Potency": "6.11 µM (active)"}, {"smiles": "COc1cc2c(cc1Oc1ccccc1)NC(=O)C21CCN(C(=O)c2ccccc2)CC1", "activity change, negative = inhibition": "9.16% [at 43.1 µM] (inactive)"}, {"smiles": "CCOc1c(Cl)cc(CNC(C)C(O)c2ccccc2)cc1OC", "note": "(centres undefined)", "Potency": "6.68 µM (active)"}, {"smiles": "Cn1nc(C2CCCCC2)cc1[C@H]1CN2CC[C@H]1C[C@@H]2CNC(=O)c1cccs1", "Potency": "13.7 µM (active)"}, {"smiles": "COc1cc2c(cc1OCc1ccccc1)N(C(=O)c1cc3ccccc3n1C)CC21CCN(C)CC1", "Potency": "2.11 µM (active)"}, {"smiles": "Oc1ccc(Cl)cc1CN1CCN(Cc2ccccc2)CC1", "Potency": "0.944 µM (active)"}, {"smiles": "CCC(CC)c1cc([C@H]2CN3CC[C@H]2C[C@@H]3CNC(=O)c2ccccc2)nc(-c2ccncc2)n1", "Potency": "10.6 µM (active)"}, {"smiles": "CC(C)(C)c1ccc(NC(=O)OC[C@H]2C[C@@H]3CCN2C[C@@H]3c2cc(C3CCCC3)nc(-c3ccncc3)n2)cc1", "Potency": "2.11 µM (active)"}, {"smiles": "CC(C)(C)c1ccc(O)c(CN2CCN(c3ccccc3)CC2)c1", "Potency": "1.5 µM (active)"}, {"smiles": "CCC(CC)c1cc([C@H]2CN3CC[C@H]2C[C@@H]3CNS(=O)(=O)c2ccccc2C#N)nc(-c2ccncc2)n1", "Potency": "1.5 µM (active)"}, {"smiles": "Cc1ccc(O)c(CN2CCN(c3ccccc3)CC2)c1", "Potency": "2.99 µM (active)"}, {"smiles": "CN1Cc2ccccc2-n2ccnc2C12CCN(C(=O)c1cccc(C(F)(F)F)c1)CC2", "activity change, negative = inhibition": "-8.82% (inactive)"}, {"smiles": "CC(C)[C@@]1(NC(=O)[C@@H]2C[C@@H]3c4cccc5[nH]cc(c45)C[C@H]3N(C)C2)O[C@@]2(O)[C@@H]3CCCN3C(=O)[C@H](Cc3ccccc3)N2C1=O", "Potency": "2.37 µM (active)"}, {"smiles": "C#C[C@H]1CN2CC[C@H]1C[C@@H]2CNCc1ccc(F)c(F)c1", "Potency": "13.7 µM (active)"}, {"smiles": "CC(C)c1ccc(O)c(CN2CCN(c3ccccc3)CC2)c1", "Potency": "1.33 µM (active)"}, {"smiles": "CCC(CC)c1cc([C@H]2CN3CC[C@H]2C[C@@H]3CNC(=O)c2ccc(C)cc2)nc(-c2ccncc2)n1", "Potency": "10.6 µM (active)"}, {"smiles": "COc1ccc(OC)c(S(=O)(=O)NC[C@H]2C[C@@H]3CCN2C[C@@H]3c2cc(-c3ccc(F)cc3)nn2C)c1", "Potency": "6.68 µM (active)"}, {"smiles": "Cc1c2ccncc2c(C)c2c1[nH]c1ccccc12", "Potency": "3.35 µM (active)"}, {"smiles": "Cc1ccc(S(=O)(=O)NC[C@H]2C[C@@H]3CCN2C[C@@H]3CN2CCc3ccccc32)cc1", "Potency": "13.7 µM (active)"}, {"smiles": "COc1cc2c(cc1OCC1CC1)NC(=O)C21CCN(C(=O)c2cccnc2)CC1", "activity change, negative = inhibition": "44.2% [at 43.1 µM] (inactive)"}, {"smiles": "N#Cc1nn(-c2c(Cl)cc(C(F)(F)F)cc2Cl)c(N)c1S(=O)C(F)(F)F", "note": "(centres undefined)", "Potency": "9.44 µM (active)"}, {"smiles": "Cc1cc(O)c(CN2CC=C(c3ccccc3)CC2)cc1C(C)C", "Potency": "0.335 µM (active)"}, {"smiles": "Oc1cc2c(cc1CN1CCN(c3ccccc3)CC1)CCC2", "Potency": "3.35 µM (active)"}, {"smiles": "COc1cc2c(cc1Oc1ccccc1)NC(=O)C21CCN(c2cnccn2)CC1", "Potency": "2.17 µM (active)"}, {"smiles": "CN1CCN(C[C@H]2CN3CC[C@H]2C[C@@H]3CNS(=O)(=O)c2ccccc2)CC1", "activity change, negative = inhibition": "0% [at 43.1 µM] (inactive)"}, {"smiles": "CC(C)(C)CN1CCC2(COc3ccncc3S(=O)(=O)N2)C1", "note": "(centres undefined)", "activity change, negative = inhibition": "55.1% (inactive)"}, {"smiles": "CCC(CC)c1cc([C@H]2CN3CC[C@H]2C[C@@H]3CNC(=O)COc2ccccc2)nc(-c2ccncc2)n1", "Potency": "1.5 µM (active)"}, {"smiles": "COc1cc2c(cc1OCc1ccccc1)N(C(=O)c1cc3ccccc3[nH]1)CC21CCN(C)CC1", "Potency": "0.944 µM (active)"}, {"smiles": "O=C(Nc1ccc2n(c1=O)C[C@H]1C[C@@H]2CN(Cc2ccc(F)cc2)C1)c1cccs1", "Potency": "15.3 µM (active)"}, {"smiles": "COC(=O)C1=C(c2ccc(OC)c(OC)c2)C[C@@H]2CC[C@H]1N2C(=O)NCc1cccc2ccccc12", "Potency": "3.35 µM (active)"}, {"smiles": "CCC(CC)c1cc([C@H]2CN3CC[C@H]2C[C@@H]3CNS(=O)(=O)c2cccs2)nc(-c2ccncc2)n1", "Potency": "2.37 µM (active)"}, {"smiles": "O=C(c1cc(C(=O)NCc2ccccc2)c(=O)n(Cc2ccccc2)c1)c1cc(Br)ccc1O", "Potency": "4.73 µM (active)"}, {"smiles": "Cc1noc(C)c1Cc1ccc(C(=O)N2[C@H]3CC[C@@H]2c2cnc(-c4ccccc4)nc2C3)o1", "Potency": "9.44 µM (active)"}, {"smiles": "CCC1(OC(=O)CN)C(=O)OCc2c1cc1n(c2=O)Cc2cc3ccccc3nc2-1", "note": "(centres undefined)", "Potency": "6.68 µM (active)"}, {"smiles": "C=CC1CN2CCC1CC2C(OC(C)=O)c1ccnc2ccc(OC)cc12", "note": "(centres undefined)", "Potency": "1.68 µM (active)"}, {"smiles": "Oc1c(Br)cc(Br)cc1CN1CCN(Cc2ccccc2)CC1", "Potency": "1.06 µM (active)"}, {"smiles": "CCN1CC=C(c2c[nH]c3ccccc23)CC1", "Potency": "4.22 µM (active)"}, {"smiles": "COc1ccc2ccc(O)c(CN3CC=C(c4ccccc4)CC3)c2c1", "Potency": "8.41 µM (active)"}, {"smiles": "CCC(CC)c1cc([C@H]2CN3CC[C@H]2C[C@@H]3CNC(=O)Cc2cccs2)nc(-c2ccncc2)n1", "Potency": "2.99 µM (active)"}, {"smiles": "CN(C)CC1CSCCC1(O)c1ccccc1Cl", "note": "(centres undefined)", "Potency": "5.96 µM (active)"}, {"smiles": "COc1ccc(-c2cn(C[C@H]3C[C@@H]4CCN3C[C@@H]4C(=O)NCc3ccccc3)nn2)cc1", "activity change, negative = inhibition": "-16.3% [at 43.1 µM] (inactive)"}, {"smiles": "COc1ccc(CC(=O)N2Cc3ccccc3CC3(CCCN3C)C2)cc1", "note": "(centres undefined)", "Potency": "9.44 µM (active)"}, {"smiles": "Cn1nccc1CN1CCC2(CC1)C(=O)Nc1ccccc12", "activity change, negative = inhibition": "-13.6% [at 43.1 µM] (inactive)"}, {"smiles": "CCOc1cccc(CNCCc2c(C)[nH]c3ccc(OC(F)(F)F)cc23)c1O", "Potency": "2.37 µM (active)"}, {"smiles": "COc1ccc(-c2cc([C@H]3CN4CC[C@H]3C[C@@H]4CNS(=O)(=O)c3ccc(Cl)cc3)n(C)n2)cc1OC", "Potency": "2.99 µM (active)"}, {"smiles": "CC(C)N1CC=C(c2c[nH]c3ccccc23)CC1", "Potency": "10.6 µM (active)"}, {"smiles": "CCC(CC)c1cc([C@H]2CN3CC[C@H]2C[C@@H]3COC(=O)Nc2ccc(C(C)(C)C)cc2)nc(-c2ccncc2)n1", "Potency": "2.11 µM (active)"}]}]}
